Laboratory results reported in PubChem BioAssay AID1159580 (chemical genetic matrix, 2015).
About 2,000 (36%) of roughly 5,500 compounds were called active. Another 18% or so got no clear call; they are omitted. Rule as the data show it: active = normalized growth mostly below about 0.91 (no sharp cut-off); inconclusive = no clear call, values can overlap the other calls; inactive = mostly above about 0.92. Some of the results follow.

Assay: chemical genetic growth profiling, strain panel (AID 1159580);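 also: tested at 20 µM; growth read once vehicle control cultures reached saturation at 30 °C; 1 = growth at the plate median or of vehicle wells; lower values mean less growth of the strain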
Conditions: growth OD

Measured: normalized growth

CC(C)(C)CC(C)(C)c1ccc(O)c(Cc2ccc(Cl)cc2Cl)c1
inactive: S. cerevisiae deletion strains, locus YJR075W, strain HOC1, stronger effect = lower value 1.01 | S. cerevisiae deletion strains, locus YKL009W, strain mrt4, stronger effect = lower value 1.01 | S. cerevisiae deletion strains, locus YKL068W, stronger effect = lower value 1.02 | S. cerevisiae deletion strains, locus YKL085W, strain MDH1 (second series), stronger effect = lower value 1.01 | S. cerevisiae deletion strains, locus YKL085W, strain MDH1, stronger effect = lower value 1.01 | S. cerevisiae deletion strains, locus YKL160W, strain elf1, stronger effect = lower value 1 | S. cerevisiae deletion strains, locus YKL190W, strain CNB1, stronger effect = lower value 1 | S. cerevisiae deletion strains, locus YKR001C, strain vps1, stronger effect = lower value 1.01 | S. cerevisiae deletion strains, locus YKR026C, strain gcn3, stronger effect = lower value 1.02 | S. cerevisiae deletion strains, locus YKR091W, strain srl3, stronger effect = lower value 1.02 | S. cerevisiae deletion strains, locus YLL001W, strain dnm1, stronger effect = lower value 1.04 | S. cerevisiae deletion strains, locus YLL026W, stronger effect = lower value 1.01 | S. cerevisiae deletion strains, locus YLL041C, strain sdh2, stronger effect = lower value 1.02 | S. cerevisiae deletion strains, locus YLR027C, strain aat2, stronger effect = lower value 1.01 | S. cerevisiae deletion strains, locus YLR039C, strain RIC1, stronger effect = lower value 0.985 | S. cerevisiae deletion strains, locus YLR058C, strain SHM2, stronger effect = lower value 1.01 | S. cerevisiae deletion strains, locus YLR102C, strain apc9, stronger effect = lower value 1.01 | S. cerevisiae deletion strains, locus YLR113W, strain HOG1, stronger effect = lower value 1.03 | S. cerevisiae deletion strains, locus YLR221C, strain rsa3, stronger effect = lower value 0.995 | S. cerevisiae deletion strains, locus YLR258W, strain gsy2, stronger effect = lower value 1.02 | S. cerevisiae deletion strains, locus YLR262C, strain YPT6 (second series), stronger effect = lower value 0.981 | S. cerevisiae deletion strains, locus YLR262C, strain YPT6, stronger effect = lower value 0.974 | S. cerevisiae deletion strains, locus YLR268W, strain sec22, stronger effect = lower value 1.01 | S. cerevisiae deletion strains, locus YLR320W, strain mms22, stronger effect = lower value 1.02 | S. cerevisiae deletion strains, locus YLR330W, strain CHS5, stronger effect = lower value 0.999 | S. cerevisiae deletion strains, locus YLR342W, strain FKS1 (second series), stronger effect = lower value 0.995 | S. cerevisiae deletion strains, locus YLR342W, strain FKS1, stronger effect = lower value 1.01 | S. cerevisiae deletion strains, locus YLR357W, strain rsc2, stronger effect = lower value 1.05 | S. cerevisiae deletion strains, locus YLR370C, strain arc18, stronger effect = lower value 1.03 | S. cerevisiae deletion strains, locus YLR371W, strain rom2, stronger effect = lower value 1.01 | S. cerevisiae deletion strains, locus YLR384C, strain iki3, stronger effect = lower value 1.03 | S. cerevisiae deletion strains, locus YLR418C, strain cdc73, stronger effect = lower value 1.02 | S. cerevisiae deletion strains, locus YML016C, strain PPZ1, stronger effect = lower value 1.01 | S. cerevisiae deletion strains, locus YML032C, strain rad52, stronger effect = lower value 1.02 | S. cerevisiae deletion strains, locus YML120C, strain ndi1, stronger effect = lower value 1 | S. cerevisiae deletion strains, locus YML124C, strain tub3, stronger effect = lower value 1.02 | S. cerevisiae deletion strains, locus YMR058W, strain fet3, stronger effect = lower value 1.01 | S. cerevisiae deletion strains, locus YMR078C, strain ctf18, stronger effect = lower value 1.01 | S. cerevisiae deletion strains, locus YMR125W, strain sto1, stronger effect = lower value 1.02 | S. cerevisiae deletion strains, locus YMR129W, stronger effect = lower value 0.998 | S. cerevisiae deletion strains, locus YMR205C, strain PFK2, stronger effect = lower value 1.01 | S. cerevisiae deletion strains, locus YMR223W, strain ubp8, stronger effect = lower value 1.01 | S. cerevisiae deletion strains, locus YMR231W, strain pep5, stronger effect = lower value 1.03 | S. cerevisiae deletion strains, locus YMR263W, strain SAP30, stronger effect = lower value 0.998 | S. cerevisiae deletion strains, locus YMR307W, strain GAS1, stronger effect = lower value 0.972 | S. cerevisiae deletion strains, locus YNL067W, strain RPL9B, stronger effect = lower value 1.01 | S. cerevisiae deletion strains, locus YNL071W, strain lat1, stronger effect = lower value 1.03 | S. cerevisiae deletion strains, locus YNL128W, strain TEP1, stronger effect = lower value 1.02 | S. cerevisiae deletion strains, locus YNL153C, strain GIM3, stronger effect = lower value 1 | S. cerevisiae deletion strains, locus YNL183C, strain NPR1, stronger effect = lower value 0.973 | S. cerevisiae deletion strains, locus YNL209W, strain ssb2, stronger effect = lower value 1.02 | S. cerevisiae deletion strains, locus YNL233W, strain BNI4, stronger effect = lower value 1.01 | S. cerevisiae deletion strains, locus YNL248C, strain rpa49, stronger effect = lower value 1.01 | S. cerevisiae deletion strains, locus YNL250W, strain rad50, stronger effect = lower value 1.02 | S. cerevisiae deletion strains, locus YNL271C, strain bni1, stronger effect = lower value 1.02 | S. cerevisiae deletion strains, locus YNL298W, strain CLA4, stronger effect = lower value 1.03 | S. cerevisiae deletion strains, locus YNL307C, strain MCK1, stronger effect = lower value 1.02 | S. cerevisiae deletion strains, locus YNL322C, strain KRE1 (second series), stronger effect = lower value 1.02 | S. cerevisiae deletion strains, locus YNR049C, strain mso1, stronger effect = lower value 1.02 | S. cerevisiae deletion strains, locus YNR052C, strain pop2, stronger effect = lower value 1.01 | S. cerevisiae deletion strains, locus YOL006C, strain TOP1, stronger effect = lower value 0.836 | S. cerevisiae deletion strains, locus YOL012C, strain htz1 0.945 | S. cerevisiae deletion strains, locus YOL147C, strain pex11, stronger effect = lower value 1.02 | S. cerevisiae deletion strains, locus YOR001W, strain rrp6, stronger effect = lower value 1.01 | S. cerevisiae deletion strains, locus YOR061W, strain CKA2, stronger effect = lower value 1.01 | S. cerevisiae deletion strains, locus YOR069W, strain VPS5, stronger effect = lower value 1.01 | S. cerevisiae deletion strains, locus YOR070C, strain gyp1, stronger effect = lower value 1.01 | S. cerevisiae deletion strains, locus YOR080W, strain dia2, stronger effect = lower value 1.03 | S. cerevisiae deletion strains, locus YOR083W, strain WHI5, stronger effect = lower value 0.989 | S. cerevisiae deletion strains, locus YOR106W, strain vam3, stronger effect = lower value 0.988 | S. cerevisiae deletion strains, locus YOR136W, strain idh2, stronger effect = lower value 1.02 | S. cerevisiae deletion strains, locus YOR144C, strain elg1, stronger effect = lower value 1.01 | S. cerevisiae deletion strains, locus YOR184W, strain ser1, stronger effect = lower value 1.01 | S. cerevisiae deletion strains, locus YOR231W, strain MKK1, stronger effect = lower value 1.03 | S. cerevisiae deletion strains, locus YOR265W, strain rbl2, stronger effect = lower value 1.01 | S. cerevisiae deletion strains, locus YOR290C, strain snf2, stronger effect = lower value 1.02 | S. cerevisiae deletion strains, locus YOR316C, strain cot1, stronger effect = lower value 1.01 | S. cerevisiae deletion strains, locus YPL051W, strain arl3, stronger effect = lower value 1 | S. cerevisiae deletion strains, locus YPL078C, strain atp4, stronger effect = lower value 1.02 | S. cerevisiae deletion strains, locus YPL106C, strain sse1, stronger effect = lower value 1.04 | S. cerevisiae deletion strains, locus YPL240C, strain hsp82, stronger effect = lower value 1 | S. cerevisiae deletion strains, locus YPL241C, strain CIN2, stronger effect = lower value 1 | S. cerevisiae deletion strains, locus YPL256C, strain CLN2, stronger effect = lower value 1.04 | S. cerevisiae deletion strains, locus YPR119W, strain clb2, stronger effect = lower value 1.01 | S. cerevisiae deletion strains, locus YPR141C, strain kar3, stronger effect = lower value 1.01 | S. cerevisiae deletion strains, locus YPR163C, strain tif3, stronger effect = lower value 1.02 | S. cerevisiae deletion strains, locus YPR167C, strain met16, stronger effect = lower value 1.02 | S. cerevisiae deletion strains, strain wtn01, stronger effect = lower value 1.01 | S. cerevisiae strains, strain wild type, stronger effect = lower value 1
active: S. cerevisiae deletion strains, locus YOR270C, strain vph1, stronger effect = lower value 0.766
